Inconclusive results are not listed. The source made the active and inactive calls. Rule for the calls, unless noted: active = hit-call score of the fitted dose curve at least 0.9, where 1 is the maximum; inconclusive = response in the unintended direction; inactive = score below 0.9.

Assay [1] has as its target Aryl hydrocarbon receptor (Homo sapiens) (UniProt P35869). Briefly: ATG_Ahr_CIS: Attagene CIS-FACTORIAL HepG2 Assay for human Aryl Hydrocarbon Receptor (Ahr) (AID 2282930; active = hit-call score of the fitted dose curve at least 0.9, where 1 is the maximum; inactive = score below 0.9). The note with it: HepG2 AhR cis-factorial reporter transcription; actives raise or lower the signal. Summed up: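 Following 24 h of chemical dosing, transfected HepG2 liver cells with cis-driven reporter units were lysed for RNA; reporter mRNA was quantified via RT-PCR and capillary electrophoresis, and responses fitted bidirectionally from DMSO.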

Assay [2] is described as follows: ATG_AP_1_CIS: Attagene CIS-FACTORIAL HepG2 Assay for human Activator Protein 1 (AP-1) (AID 2282931; active = hit-call score of the fitted dose curve at least 0.9, where 1 is the maximum; inactive = score below 0.9). Conditions: HepG2 Attagene cis-factorial AP-1 reporter mRNA; actives raise or lower the signal. Summed up: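 We transfected HepG2 cells transiently with a set of cis-regulated reporter transcription units, dosed them for 24 h, and quantified reporter mRNA via RT-PCR and capillary electrophoresis, scoring gain or loss of signal relative to DMSO.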

The nature of assay [3]: ATG_E_Box_CIS: Attagene CIS-FACTORIAL HepG2 Assay for human Enhancer Box (E-box) (AID 2282936; active = hit-call score of the fitted dose curve at least 0.9, where 1 is the maximum; inactive = score below 0.9). Conditions: HepG2 E-box cis-reporter transcription, actives raise or lower the signal. Summed up:
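Endogenous transcription factor activity was sensed in human HepG2 liver cells through transfected cis-promoter reporter units. After 24 h of dosing, total RNA was reverse-transcribed and reporter cDNA resolved by capillary electrophoresis.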

Assay [4] can be described thus: ATG_M_61_CIS: Attagene CIS-FACTORIAL HepG2 Assay for M61 Transcription Factor (Internal Marker) (AID 2282937; active = hit-call score of the fitted dose curve at least 0.9, where 1 is the maximum; inactive = score below 0.9). The note with it: HepG2 Attagene CIS-FACTORIAL M61 internal marker reporter; actives raise or lower the signal. The essentials: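 Multiplexed reporter mRNA assay, HepG2 human hepatoma cells, 24 h treatment. Signal: FAM-labelled, HpaI-digested RT-PCR fragments by CE. Fit: bidirectional, baseline DMSO.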

Assay [5] can be described thus: ATG_GRE_CIS: Attagene CIS-FACTORIAL HepG2 Assay for human Glucocorticoid Response Elements (GRE) (AID 2282947; active = hit-call score of the fitted dose curve at least 0.9, where 1 is the maximum; inactive = score below 0.9). The note with it: HepG2 GRE cis-reporter, Attagene multiplex mRNA; actives raise or lower the signal. The essentials: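 Cells (HepG2) bearing transfected cis-promoter reporter transcription units were treated with chemical for 24 hours. Reporter mRNA was measured via RT-PCR with capillary electrophoresis, and activity was fitted in both directions relative to DMSO.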

A short description of assay [6]: ATG_PBREM_CIS: Attagene CIS-FACTORIAL HepG2 Assay for human Phenobarbital-responsive Enhancer Module (PBREM) (AID 2282955; active = hit-call score of the fitted dose curve at least 0.9, where 1 is the maximum; inactive = score below 0.9). The note with it: HepG2 PBREM cis-reporter, Attagene multiplexed transcription; actives raise or lower the signal. Summed up: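 Multiplexed cis-reporter readout in human hepatoma HepG2 cells; PBREM-regulated transcript quantified after 24 h exposure by fluorescent RT-PCR fragment analysis. Signal changes up or down fitted relative to DMSO.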

Assay [7] in a line: ATG_PPRE_CIS: Attagene CIS-FACTORIAL HepG2 Assay for human Peroxisome Proliferator-activated Response Element (PPRE) (AID 2282958; active = hit-call score of the fitted dose curve at least 0.9, where 1 is the maximum; inactive = score below 0.9). Conditions: HepG2 PPRE cis-element reporter, Attagene transcription factor profiling; actives raise or lower the signal. The essentials: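 DMSO served as negative control and baseline for bidirectional curve fitting. Signal came from PPRE-regulated reporter mRNA in HepG2 cells, measured 24 h post-dosing by RT-PCR, 6-FAM primer extension and capillary electrophoresis.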

The nature of assay [8]: ATG_M_06_TRANS: Attagene TRANS-FACTORIAL HepG2 Assay for M06 Transcription Factor (Internal Marker) (AID 2282983).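 Note: reporter transcript level by RT-PCR then capillary electrophoresis fluorescence.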 Conditions: HepG2 Attagene TRANS M06 internal marker reporter. Summed up: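 Background control endpoint: reporter mRNA from transiently transfected HepG2 after 24 h dosing, detected by RT-PCR with capillary electrophoresis fluorescence. Analysed for gain versus DMSO.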

A short description of assay [9]: ATG_M_32_TRANS: Attagene TRANS-FACTORIAL HepG2 Assay for M32 Transcription Factor (Internal Marker) (AID 2282984).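 Note: transcript level of a background control reporter unit measured by RT-PCR and capillary electrophoresis.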 Conditions: HepG2 Attagene TRANS M32 internal marker reporter. The essentials:
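After 24 h dosing of transfected HepG2 cells, total RNA was reverse-transcribed, reporter sequences PCR-amplified, 6-FAM labelled by primer extension and HpaI-digested before capillary electrophoresis. Signal increase over DMSO was fitted.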

The nature of assay [10]: ATG_NFI_CIS: Attagene CIS-FACTORIAL HepG2 Assay for human Nuclear Factor I (NFI) (AID 2282989; active = hit-call score of the fitted dose curve at least 0.9, where 1 is the maximum; inactive = score below 0.9). Conditions: HepG2 cis-regulatory reporter, NFI response element transcription; actives raise or lower the signal. The essentials: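 Read-out: reporter mRNA via RT-PCR plus capillary electrophoresis with fluorescence detection. Transiently transfected HepG2 (endogenous TF activity on cis promoters), 24 h compound exposure; gain or loss of signal fitted against DMSO.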

Assay [11] concerns the target Peroxisome proliferator-activated receptor gamma (Homo sapiens) (UniProt P37231). Briefly: ATG_PPARg_TRANS: Attagene TRANS-FACTORIAL HepG2 Assay for human Peroxisome Proliferator-activated Receptor-gamma (PPARg) (AID 2283007). Summed up:
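Chimeric NR-Gal4 transactivation is measured in transiently transfected HepG2 cells by reporter mRNA induction at 24 h. Detection uses RT-PCR with fluorescent labelling and capillary electrophoresis; DMSO defines baseline.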

The target in assay [12] is Retinoic acid receptor RXR-alpha (Homo sapiens) (UniProt P19793). Kind of assay: ATG_RXRa_TRANS: Attagene TRANS-FACTORIAL HepG2 Assay for human Retinoid X Receptor alpha (RXRa) (AID 2283012). The essentials:
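Measures exogenous chimeric NR-GAL4 activity in transfected HepG2 liver cells after 24 h of dosing. Induced reporter mRNA was detected by RT-PCR with capillary electrophoresis, and gain of signal was analysed against DMSO.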

Assay [13] addresses Cellular tumor antigen p53 (Homo sapiens) (UniProt P04637). Briefly: TOX21_p53_BLA_p2_ratio: Tox21 HCT-116 p53 Agonism Beta-lactamase Assay, Ratio, Phase 2 (AID 2283592). Summed up:
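Plated HCT116 p53-bla cells (4000/well) received compound after 5 h, then 16 h at 37C/5% CO2. CCF4-AM added, 2 h RT. Ratio of 460 to 530 nm emission taken as the p53 reporter signal.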

The target is the same in assay [14]. Kind of assay: TOX21_p53_BLA_p5_ratio: Tox21 HCT-116 p53 Agonism Beta-lactamase Assay, Ratio, Phase 5 (AID 2283599). Summed up:
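HCT-116 cells carrying a p53-inducible beta-lactamase reporter were seeded at 4000 cells/well and dosed after 5 h with compound in DMSO (217-fold dilution). After 16 h at 37C, CCF4-AM substrate was added for 2 h, and the 460/530 nm emission ratio was scored as gain-of-signal versus DMSO.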

A short description of assay [15]: TOX21_p53_BLA_p5_viability: Viability Assessment in the Tox21 HCT-116 p53 Agonism Beta-lactamase Assay, Phase 5 (AID 2283600). The essentials:
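Workflow: seed 4000 cells per well, wait 5 h, add compounds (DMSO, 217-fold dilution), incubate 16 h, load CCF4-AM 2 h, add CellTiter-Glo, read luminescence after 30 min.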

In assay [16] the target is Cellular tumor antigen p53 (Homo sapiens) (UniProt P04637). Kind of assay: TOX21_p53_BLA_p4_ratio: Tox21 HCT-116 p53 Agonism Beta-lactamase Assay, Ratio, Phase 4 (AID 2283601). The essentials: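 HCT116 cells carrying an inducible beta-lactamase reporter were plated at 4000 cells/well, rested 5 h, then exposed to compounds in DMSO (217-fold dilution) for 16 h at 37C. CCF4-AM substrate was loaded 2 h at room temperature; 460/530 nm emission ratio scored gain-of-signal versus DMSO.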
Cellular tumor antigen p53 (Homo sapiens), sequence (P04637 whole entry, looked up): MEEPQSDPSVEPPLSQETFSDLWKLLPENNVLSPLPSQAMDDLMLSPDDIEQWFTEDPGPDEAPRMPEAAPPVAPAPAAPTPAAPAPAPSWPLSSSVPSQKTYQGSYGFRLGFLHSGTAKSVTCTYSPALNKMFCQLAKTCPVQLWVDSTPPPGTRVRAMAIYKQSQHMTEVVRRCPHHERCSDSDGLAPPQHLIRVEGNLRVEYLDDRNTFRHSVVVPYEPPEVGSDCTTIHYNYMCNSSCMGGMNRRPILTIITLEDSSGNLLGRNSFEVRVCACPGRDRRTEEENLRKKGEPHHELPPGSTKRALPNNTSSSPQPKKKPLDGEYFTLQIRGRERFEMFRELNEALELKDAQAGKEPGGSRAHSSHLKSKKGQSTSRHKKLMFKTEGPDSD

Assay [17] can be described thus: ACEA_ER_AUC_viability: ACEA Biosciences xCELLigence Real-Time Cell Analysis on Estrogen Receptor Agonism for Viability (AID 2283782).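 Note: hit means loss of impedance signal meaning reduced cell growth or viability.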 Summed up: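 Continuous-exposure impedance cell analysis uses T-47D cells in charcoal-stripped serum, eight 1:4 dilutions topping at 100 uM final, biological duplicate. Area under the growth curve at 80 h is fitted against DMSO baseline.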

The target of assay [18] is Hypoxia-inducible factor 1-alpha (Homo sapiens) (UniProt Q16665). Kind of assay: ATG_HIF1a_CIS: Attagene CIS-FACTORIAL HepG2 Assay for human Hypoxia Inducible Factor 1 (HIF1A) (AID 2282951; active = hit-call score of the fitted dose curve at least 0.9, where 1 is the maximum; inactive = score below 0.9). Conditions: HepG2 Attagene cis-factorial HIF1a reporter transcription; actives raise or lower the signal. The essentials:
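Cis-element reporter constructs were transiently transfected into HepG2 cells, which were treated for 24 h; reporter RNA was reverse-transcribed, amplified, labelled and resolved by capillary electrophoresis.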

The target of assay [19] is human Retinoid X Receptor beta (RXRb), RXRB (gene 6257) (UniProt P28702). Briefly: ATG_RXRb_TRANS: Attagene TRANS-FACTORIAL HepG2 Assay for human Retinoid X Receptor beta (RXRb) (AID 2283013). Summed up:
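Chimeric receptor-Gal4 activity was assessed in transiently transfected human HepG2 cells after 24 h exposure. Transcripts from GAL4-UAS reporters were quantified by fluorescent RT-PCR and capillary electrophoresis, with DMSO as negative control and baseline.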

Assay [20] in a line: ATG_M_19_TRANS: Attagene TRANS-FACTORIAL HepG2 Assay for M19 Transcription Factor (Internal Marker) (AID 2282974). Conditions: HepG2 Attagene TRANS-FACTORIAL M19 internal marker reporter. The essentials: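 Multiplexed TRANS format: HepG2 liver cells bearing transient GAL4-UAS reporter units, chemical treatment 24 h, reporter transcripts quantified by RT-PCR plus capillary electrophoresis. DMSO defines baseline.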

Peroxisome proliferator-activated receptor gamma (Homo sapiens), sequence (P37231 whole entry, looked up, the tested form may be a part): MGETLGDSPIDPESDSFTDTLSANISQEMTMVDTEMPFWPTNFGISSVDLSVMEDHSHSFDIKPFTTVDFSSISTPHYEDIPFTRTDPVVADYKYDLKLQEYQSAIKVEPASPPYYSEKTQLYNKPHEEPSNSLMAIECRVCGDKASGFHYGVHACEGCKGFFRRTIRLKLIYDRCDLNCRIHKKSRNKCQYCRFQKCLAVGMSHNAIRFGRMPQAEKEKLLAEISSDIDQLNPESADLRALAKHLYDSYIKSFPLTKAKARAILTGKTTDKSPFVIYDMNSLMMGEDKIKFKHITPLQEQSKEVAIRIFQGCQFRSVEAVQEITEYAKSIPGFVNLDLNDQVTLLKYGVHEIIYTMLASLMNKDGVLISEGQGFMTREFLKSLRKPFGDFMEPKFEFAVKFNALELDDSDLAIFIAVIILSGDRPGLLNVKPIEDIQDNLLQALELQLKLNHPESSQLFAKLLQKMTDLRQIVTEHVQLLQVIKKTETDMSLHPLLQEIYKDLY
Retinoic acid receptor RXR-alpha (Homo sapiens), sequence (P19793 whole entry, looked up, the tested form may be a part): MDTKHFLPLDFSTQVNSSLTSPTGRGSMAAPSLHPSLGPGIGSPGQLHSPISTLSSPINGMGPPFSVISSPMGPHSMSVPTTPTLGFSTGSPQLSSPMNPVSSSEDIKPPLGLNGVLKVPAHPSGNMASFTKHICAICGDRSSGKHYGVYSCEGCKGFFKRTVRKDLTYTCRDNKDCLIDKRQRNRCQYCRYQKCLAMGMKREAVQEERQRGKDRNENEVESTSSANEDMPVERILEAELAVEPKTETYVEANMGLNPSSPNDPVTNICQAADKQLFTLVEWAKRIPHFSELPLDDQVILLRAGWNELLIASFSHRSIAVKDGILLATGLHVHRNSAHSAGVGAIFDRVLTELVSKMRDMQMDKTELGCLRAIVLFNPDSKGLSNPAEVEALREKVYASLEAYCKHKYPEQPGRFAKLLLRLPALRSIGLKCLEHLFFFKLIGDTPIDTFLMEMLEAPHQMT
Hypoxia-inducible factor 1-alpha (Homo sapiens), sequence (Q16665 whole entry, looked up): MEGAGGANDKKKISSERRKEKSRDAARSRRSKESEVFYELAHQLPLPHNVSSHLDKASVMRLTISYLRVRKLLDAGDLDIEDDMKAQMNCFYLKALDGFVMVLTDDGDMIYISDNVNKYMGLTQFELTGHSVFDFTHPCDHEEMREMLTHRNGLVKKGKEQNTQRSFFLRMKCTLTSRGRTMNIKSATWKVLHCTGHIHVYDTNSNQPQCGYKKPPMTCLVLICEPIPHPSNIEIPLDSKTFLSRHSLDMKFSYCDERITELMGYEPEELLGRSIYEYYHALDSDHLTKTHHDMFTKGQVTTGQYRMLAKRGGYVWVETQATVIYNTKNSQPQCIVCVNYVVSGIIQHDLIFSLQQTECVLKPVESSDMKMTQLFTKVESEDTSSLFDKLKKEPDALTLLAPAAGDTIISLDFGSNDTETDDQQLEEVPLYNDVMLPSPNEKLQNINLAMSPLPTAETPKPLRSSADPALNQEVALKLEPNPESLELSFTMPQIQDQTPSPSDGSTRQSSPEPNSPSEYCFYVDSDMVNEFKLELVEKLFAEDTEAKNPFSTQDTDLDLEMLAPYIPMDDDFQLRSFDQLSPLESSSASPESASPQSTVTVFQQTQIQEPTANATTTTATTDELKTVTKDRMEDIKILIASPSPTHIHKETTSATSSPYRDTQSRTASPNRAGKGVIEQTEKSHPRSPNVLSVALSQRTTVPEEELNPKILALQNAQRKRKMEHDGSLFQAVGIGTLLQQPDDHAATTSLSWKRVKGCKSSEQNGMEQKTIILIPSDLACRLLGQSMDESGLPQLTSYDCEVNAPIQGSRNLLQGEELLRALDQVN
Aryl hydrocarbon receptor (Homo sapiens), sequence (P35869 whole entry, looked up): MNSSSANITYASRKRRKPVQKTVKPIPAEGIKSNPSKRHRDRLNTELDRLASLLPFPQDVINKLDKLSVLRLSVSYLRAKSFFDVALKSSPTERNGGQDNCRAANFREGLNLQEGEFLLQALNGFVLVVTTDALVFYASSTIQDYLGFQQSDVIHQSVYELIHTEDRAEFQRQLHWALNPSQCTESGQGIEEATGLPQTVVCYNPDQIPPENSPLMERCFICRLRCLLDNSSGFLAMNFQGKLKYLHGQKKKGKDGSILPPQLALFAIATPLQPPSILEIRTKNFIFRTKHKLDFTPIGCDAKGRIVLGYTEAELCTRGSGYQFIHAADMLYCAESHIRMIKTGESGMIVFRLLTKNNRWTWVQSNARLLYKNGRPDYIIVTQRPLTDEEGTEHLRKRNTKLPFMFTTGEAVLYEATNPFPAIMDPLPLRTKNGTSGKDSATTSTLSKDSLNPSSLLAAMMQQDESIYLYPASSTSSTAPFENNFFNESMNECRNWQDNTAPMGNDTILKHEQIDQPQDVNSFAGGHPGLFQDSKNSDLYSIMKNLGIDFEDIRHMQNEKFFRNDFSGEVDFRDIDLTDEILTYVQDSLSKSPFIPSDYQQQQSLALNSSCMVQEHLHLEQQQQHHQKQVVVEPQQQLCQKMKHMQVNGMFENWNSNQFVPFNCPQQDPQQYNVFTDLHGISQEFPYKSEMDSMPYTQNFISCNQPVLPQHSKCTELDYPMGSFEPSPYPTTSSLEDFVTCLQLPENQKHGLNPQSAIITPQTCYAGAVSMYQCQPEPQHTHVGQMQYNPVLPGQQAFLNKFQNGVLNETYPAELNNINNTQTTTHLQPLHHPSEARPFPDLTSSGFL
human Retinoid X Receptor beta (RXRb), RXRB (gene 6257), sequence (P28702 whole entry, looked up, the tested form may be a part): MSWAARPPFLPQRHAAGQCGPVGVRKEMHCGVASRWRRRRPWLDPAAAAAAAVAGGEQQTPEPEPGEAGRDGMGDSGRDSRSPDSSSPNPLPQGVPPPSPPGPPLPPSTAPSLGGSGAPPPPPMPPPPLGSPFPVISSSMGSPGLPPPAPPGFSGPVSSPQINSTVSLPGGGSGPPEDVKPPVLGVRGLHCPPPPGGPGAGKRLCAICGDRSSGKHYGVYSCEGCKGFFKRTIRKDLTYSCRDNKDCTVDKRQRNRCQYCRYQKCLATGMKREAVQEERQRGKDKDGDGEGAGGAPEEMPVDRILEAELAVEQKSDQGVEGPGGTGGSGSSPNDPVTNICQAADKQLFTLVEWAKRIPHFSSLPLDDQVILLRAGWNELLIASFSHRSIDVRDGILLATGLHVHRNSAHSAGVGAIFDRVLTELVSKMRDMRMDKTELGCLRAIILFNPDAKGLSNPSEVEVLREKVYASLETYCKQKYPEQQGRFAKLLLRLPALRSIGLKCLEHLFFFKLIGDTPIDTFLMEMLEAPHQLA

`O=C(O)COc1ccccc1`: the compound was classed as inactive in assay [1], in assay [2], in assay [3], in assay [4], in [5] and in assay [6]. The call in assay [7], in assay [8], in assay [9], in [10], in assay [11] and in [12] was inactive. Moreover, the result in assay [13], in [14], in [15], in assay [16] and in assay [17] was inactive.
As for `O=P(O)(Oc1ccccc1)Oc1ccccc1`, the compound was classed as inactive in assay [1], in assay [2], in assay [3], in assay [5], in assay [18] and in assay [6]. In addition, the compound was classed as inactive in assay [9], in assay [11], in assay [12], in [19], in assay [13] and in [16]. For the same compound, the compound was called inactive in [17].
The term AC50 denotes the concentration at which the activity in the assay is half-maximal. For `c1ccc(P(c2ccccc2)c2ccccc2)cc1`, the compound was called inactive in [1], in [2], in assay [3], in [4], in assay [5] and in assay [18]. Further, the result in assay [6], in assay [7], in assay [8], in assay [9], in assay [10] and in [11] was inactive. The outcome in [14] and in assay [15] was inactive. Further, the figures for the AC50 in [19] and in assay [17] were 38.6 µM (active) and 82.9 µM (active), respectively.
With `CC(C)CCCCCCCOC(=O)c1ccccc1C(=O)OCCCCCCCC(C)C`, the call in assay [1], in assay [2], in [3], in assay [4], in [5] and in assay [18] was inactive. In addition, the result in assay [6], in [20], in assay [9], in [10], in assay [12] and in assay [13] was inactive. The result in assay [14] and in assay [17] was inactive.
`CCCC=NO`: the outcome in [1], in assay [2], in [3], in assay [5], in [18] and in assay [6] was inactive. Moreover, the result in [20], in assay [9], in [10], in assay [11], in assay [12] and in assay [19] was inactive. The result in assay [13], in assay [15] and in assay [17] was inactive.
As for `C[C@]12CCC(=O)C(O)=C1CC[C@@H]1[C@@H]2CC[C@]2(C)C(=O)CC[C@@H]12`, in assay [1], the AC50 is 31.2 µM (active). Also, the compound was called inactive in assay [2], in assay [3], in [5], in assay [18], in assay [6] and in [20]. For the same compound, the result in [11], in assay [12], in assay [13], in assay [14] and in assay [15] was inactive.
Consider `CCc1cccc(C)c1N(C(=O)CCl)[C@@H](C)COC`, for which the outcome in assay [1], in [2], in assay [3], in assay [4], in assay [18] and in [6] was inactive. For the same compound, the call in assay [20], in [8], in assay [9], in assay [19], in assay [13] and in assay [14] was inactive. Further, the outcome in [15] and in [16] was inactive. Further, in [11], the concentration at half-maximal activity (AC50) was 27 µM (active).
As for `O=C(NCNC(=O)NC1C(=O)NC(=O)N1CO)NC1C(=O)NC(=O)N1CO` (stereo not drawn), the call in [1], in assay [3], in [4], in [5], in assay [7] and in [8] was inactive. For the same compound, the compound was classed as inactive in [10], in [11], in [12], in assay [13], in assay [14] and in [16]. Further, the concentration at half-maximal activity (AC50) in assay [2] was 130 µM (active); in [19], 39.8 µM (active); in assay [17] it was 9.92 µM (active).
Regarding `CC(C)(O)C#N`, the compound was called inactive in [1], in assay [2], in [3], in [4], in assay [18] and in assay [6]. The call in [8], in [9], in [10], in assay [11], in assay [13] and in [14] was inactive. Besides, the outcome in assay [15], in assay [16] and in [17] was inactive. In addition, in assay [19], the half-maximal activity concentration (AC50) is 78.5 µM (active).

The record behind these values is PubChem BioAssay (EPA / NIEHS).
